Compound activity: PubChem, National Center for Advancing Translational Sciences (NCATS)
Epigenetic reg = epigenetic control regulation, reporter derepression; murine LDR cells, GFP reporter derepression, 30 h; AID 1865; 0.2% of 280,000 active; Potency, µM (highest dose often 53.9 µM), for inactives: at the highest dose GFP activation, actives largely listed as activators; active = well fitted activation curve with a large enough effect; inconclusive = small, poorly fitted or top-dose-only effect; also: potency is read from the fitted curve at half-maximal effect; % of control where 0% means no effect; nearly all actives have a fitted effect of over 60% in size
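Murine LDR cells carrying a silenced, genomically integrated CMV-driven GFP reporter were exposed to compound for 30 hours at 37 C. After PBS washes, GFP-positive cells (20–120 um objects) were counted by laser-scanning microplate cytometry.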
ClpP mod = qHTS Assay for Activators of ClpP; ATP-dependent Clp protease proteolytic subunit (Bacillus subtilis (strain 168)), P80244; purified B. subtilis ClpP, FRET peptide cleavage, 20 min; Potency, µM (series often up to 57.5 µM), for the others: at the top dose activity change, negative = active; 1.9% of 340,000 active; AID 651965, 2013; active = well fitted falling curve with a large enough effect; inconclusive = small, poorly fitted or top-dose-only effect; inactive = no such curve, though single readings can be large or run the other way; also: potency is read from the fitted curve at half-maximal effect; the source files actives as falling curves though it sought activators and does not explain the sign; nearly all actives have a fitted effect of over 65% in size
Target sequence (P80244 whole entry, looked up): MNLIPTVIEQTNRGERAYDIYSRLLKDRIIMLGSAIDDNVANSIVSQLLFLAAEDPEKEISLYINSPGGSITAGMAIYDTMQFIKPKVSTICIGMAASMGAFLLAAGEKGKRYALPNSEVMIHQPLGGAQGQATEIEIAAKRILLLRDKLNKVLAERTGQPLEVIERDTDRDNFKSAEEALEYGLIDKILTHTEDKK
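FRET quenching reversal measured ClpP activation: 10 microg/mL B. subtilis ClpP at pH 8 with the FRET-FV decapeptide, read at 430 nm after 320 nm excitation. The 20-min minus 0-min signal was scaled between DMSO/no-enzyme wells and ADEP (5.8 microM final).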
Menin-MLL FL inh = displaces fluorescein MLL peptide from human menin; 290,000 tested, under 10 active; Fluorescence polarization, fluorescein-MLL peptide displacement from menin; AID 1766; FP activity change, % at 61.4 µM; active = well fitted curve in the direction sought with a large enough effect in the polarisation, not every such curve was filed as active; inconclusive = small, poorly fitted or top-dose-only effect, or effect the other way, or a change in a side signal; inactive = no such curve, though single readings can be large or run the other way; the % refers to the polarisation; also: % of control where 0% means no effect
Menin-MLL TR inh = displaces Texas Red mutant MLL peptide from human menin | Potency, µM (titrated, usually from 61.6 µM), for the others: top-dose FP activity change, negative = inhibition, actives largely listed as inhibitors | Menin + Texas Red MLL mutant peptide, fluorescence polarization | AID 1768 | 0.23% of 270,000 active; active = well fitted inhibition curve with a large enough effect in the polarisation, with a control signal flat, not every such curve was filed as active; inconclusive = small, poorly fitted or top-dose-only effect, or effect the other way, or a change in a side signal; inactive = no such curve, though single readings can be large or run the other way; the % refers to the polarisation; also: potency is read from the fitted curve at half-maximal effect; % of control where 0% means no effect
Target sequence (O00255 whole entry, looked up): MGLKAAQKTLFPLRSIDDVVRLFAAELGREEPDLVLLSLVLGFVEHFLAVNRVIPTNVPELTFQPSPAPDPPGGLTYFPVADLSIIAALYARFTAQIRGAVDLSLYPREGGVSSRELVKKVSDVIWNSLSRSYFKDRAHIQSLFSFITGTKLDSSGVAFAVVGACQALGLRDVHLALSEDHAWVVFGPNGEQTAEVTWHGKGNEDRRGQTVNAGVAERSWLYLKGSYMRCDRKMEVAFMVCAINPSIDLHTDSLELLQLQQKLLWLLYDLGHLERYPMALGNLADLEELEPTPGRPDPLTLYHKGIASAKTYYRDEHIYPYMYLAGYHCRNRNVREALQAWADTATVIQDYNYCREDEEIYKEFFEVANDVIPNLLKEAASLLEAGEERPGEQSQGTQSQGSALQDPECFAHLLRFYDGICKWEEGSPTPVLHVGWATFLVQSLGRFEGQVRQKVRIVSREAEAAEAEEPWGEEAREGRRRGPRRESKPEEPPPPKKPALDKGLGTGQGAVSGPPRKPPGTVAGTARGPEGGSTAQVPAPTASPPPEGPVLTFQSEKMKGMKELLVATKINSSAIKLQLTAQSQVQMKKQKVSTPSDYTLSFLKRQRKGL
PINK1 modulator = changes PINK1 expression | PINK1 immunofluorescence, high-content cytometry, 24 h | Potency, µM (doses to about 76.6 µM), for the others: at the top dose activation (PINK1 increase), hits mostly activators | 0.2% of 410,000 active | AID 624263; active = well fitted activation curve with a large enough effect; inconclusive = small, poorly fitted or top-dose-only effect; cell line not stated here; also: potency is read from the fitted curve at half-maximal effect; % of control where 0% means no effect; nearly all actives have a fitted effect of over 65% in size
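Cells are seeded, rested 12 hours, then given compound at five concentrations or DMSO for 24 hours. After fixation, blocking and antibody staining, PINK1 amount and mitochondrial localization are scored; CCCP serves as control.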
MLL CXXC-DNA inh = MLL CXXC-DNA interaction inhibition; MLL-CXXC / FITC-HOXA9 DNA fluorescence polarization; Potency, µM (highest dose often 115 µM), for the others: at the top dose activity change, negative = inhibition, hits mostly inhibitors; 0.037% of 290,000 active; active = well fitted inhibition curve with a large enough effect in the polarisation, with a control signal flat, not every such curve was filed as active; inconclusive = small, poorly fitted or top-dose-only effect, or effect the other way, or a change in a side signal; inactive = no such curve, though single readings can be large or run the other way; the % refers to the polarisation; also: potency is read from the fitted curve at half-maximal effect
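Fluorescence polarization: 7 uM MLL-CXXC (stock) preincubated 5 min with compounds, then 50 nM fluorescein-HOX-A9 DNA (stock) added; 30 min ambient. Buffer 50 mM Tris-HCl pH 7.5, 50 mM NaCl, 1 mM DTT, 0.05% BSA.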
* hit, by the source's call; ? = inconclusive; nt = no result shown; ! = not active in a repeat; [ ] = remark or other dose. The list is not random: actives were taken first. Their share in the collection is about 1.9%.

SMILES | Epigenetic reg | ClpP mod | Menin-MLL FL inh | Menin-MLL TR inh | PINK1 modulator | MLL CXXC-DNA inh
COc1ccc(OC)c(CNC(=O)c2ccc3c(c2)c(C)c(C)n3Cc2ccc(Cl)cc2)c1 | 5% | 32µM* | nt | nt | 5% | nt
Cc1ccc(N(CC(=O)Nc2cccc(Cl)c2)S(=O)(=O)c2cccs2)cc1 | -4% | 1% | nt | nt | 6% | nt
COc1ccc(-c2ccc(OC)c([C@H]3[C@H]4C=CC[C@@H](C)[C@@H]4C(=O)N3Cc3ccccc3)c2)cc1 | 13% | 25µM* | 4 | nt | -1% | 11%
CCOc1ccc2nc(N3C(=O)CNC3=S)sc2c1 | 17% | nt | -5 | nt | 1% | 16%
COc1cccc(C(=O)N(Cc2cc3ccc(C)cc3nc2N(C)C)C2CC2)c1OC | nt | nt | nt | nt | 2% | nt
COc1ccccc1CN1CC(C(=O)NC2(c3ccccc3)CC2)CCC1=O (configuration not stated) | nt | 32µM* | 3 | -23% | -1% | -12%
O=C(OCC#CCSc1nnc(-c2cccc3ccccc23)o1)c1cccs1 | -1% | 28µM*! | 4 | 27% | 1% | 2%
O=c1[nH]c2cc3c(cc2cc1C(c1nnnn1C1CCCCC1)N1CCSCC1)OCCO3 (configuration not stated) | 0% | 35µM* | 7 | 11% | 2%[38.3 µM] | -15%
COc1ccc(NC(=O)COC(=O)/C=C/c2ccc(OC)c(S(=O)(=O)N3CCOCC3)c2)cc1 | 0% | -9% | 7 | -7% | ? | -2%
CCOC(=O)C1CCN(CC(=O)Nc2c(C(=O)OC)[nH]c3ccccc23)CC1 | 1% | nt | -1 | -6%[11.7 µM] | nt | 6%
O=C(c1cccc(Cn2cccn2)c1)N1CCC(n2c(C3CCCO3)nc3cc(C(F)(F)F)ccc32)CC1 (configuration not stated) | nt | nt | nt | nt | 0% | nt
Cc1[nH]c2ccccc2c1/C=C/c1cc[n+](C)cc1 | 14µM* | 2% | ? | 13% | ? | ?
O=C(NC1CCCC1)c1cn(C2CCN(Cc3cccc4cccnc34)CC2)nn1 | nt | nt | nt | nt | -1% | nt
N#Cc1ccc(NC(=O)Nc2ccc(Oc3ccc(NC(=O)Nc4ccc(C#N)cc4)cc3)cc2)cc1 | 4% | nt | -12 | ? | 45µM* | ?
COc1ccc2c(CC(=O)NCCN3C(=O)S/C(=C\c4cccnc4)C3=O)coc2c1 | -2% | 13µM* | 0 | 2% | 1% | 8%
Cc1ccc(S(=O)(=O)N2CCN(c3nc(-c4cccs4)cc4ccccc34)CC2)cc1 | nt | 4% | nt | nt | 2% | nt
COc1ccc(C2c3c(n(C)c4ccccc34)C(=O)N2CC(=O)Nc2c(C)cc(C)cc2C)cc1 (configuration not stated) | 0% | -3% | nt | nt | 0% | nt
NC(=O)C1(N2CCCCC2)CCN(C(=O)Nc2ccc(F)cc2F)CC1 | 6% | 1% | nt | nt | 1% | nt
CCOC(=O)c1sc2nc(C)c3c(c2c1N)CC(C)(C)OC3 | -1% | 28µM* | 0 | -12% | 3% | 8%
Nc1c(C(=O)OCC2CCCO2)c2nc3ccccc3nc2n1C1CCCCC1 (configuration not stated) | 6% | 14µM* | 5 | 3% | ? | -3%
CCOc1ccc2nc(NCCNC(=O)c3cc(OC)c(OC)c(OC)c3)c(C#N)cc2c1 | nt | -6% | -22 | 13% | 3% | ?
COc1cccc(-c2nc3cc(SC)ccc3cc2CN(C(=O)c2sccc2C)C2CC2)c1 | nt | nt | nt | nt | 1% | nt
CCOC(=O)Cn1nc(/C=C/c2ccccc2)ccc1=O | 4% | ? | -1 | nt | 1% | 7%
COc1cnc(N(C)C)nc1Sc1ccc(Cl)cc1 | 2% | 32µM* | 3 | -2% | -1% | -6%
CC(=O)Nc1sc(/C(C#N)=C\c2cccc(Cl)c2)nc1-c1ccc(C)cc1 | 7.9µM* | 1% | ? | ? | 2% | 15%
SMILES | Epigenetic reg | ClpP mod | Menin-MLL FL inh | Menin-MLL TR inh | PINK1 modulator | MLL CXXC-DNA inh
COc1cccc(CN2CCc3nnc(CCc4ccccc4)n3CC2)c1OC | nt | nt | nt | nt | 1% | nt
CCOc1cc(S(=O)(=O)N(Cc2ccccc2)Cc2ccccc2)c(OCC)cc1-n1cnnn1 | -1% | 28µM* | 4 | 7% | 6%[38.3 µM] | -4%
COc1ccc(-c2nnc3sc(-c4ccco4)nn23)cc1OC | 1% | 5% | 7 | -8% | 11% | -8%
CC(=O)N1C(=O)c2cccc3cccc(c23)C(=O)N1C(C)=O | 2% | 25µM* | 4 | 30% | 1% | 11%
O=C(NCC1(N2CCCCC2)CCCCC1)C1CC(=O)N(c2ccc3c(c2)OCCO3)C1 (configuration not stated) | -1% | 8.9µM* | -4 | ? | 2% | 5%
O=C(OCCNC(=O)c1cc2ccccc2oc1=O)c1cccnc1 | -1% | ? | -2 | 7% | -1% | 5%
COc1ccc(NC(=O)c2cc(C)on2)cc1OC | 0% | 0% | 4 | 2% | 13µM* | 1%
CN(C)c1ccc(/C=C/c2cccc3cc4ccccc4nc23)cc1 | nt | 56% | nt | nt | -1% | nt
COc1cccc(CN2C(=O)NC(C)(C3CCN(Cc4cnn(C)c4C)CC3)C2=O)c1OC (configuration not stated) | nt | nt | nt | nt | 1% | nt
COc1cccc2c(=O)c(C/C=C(/C)Cl)c(C)[nH]c12 | -3% | 16µM* | -2 | 8% | -1% | 11%
Cc1ccc(S(=O)(=O)c2cn(C)c3cc(N4CCCCC4)c(F)cc3c2=O)cc1 | 5% | ? | nt | nt | 1% | nt
Cc1nc(-c2ccc(S(=O)(=O)N(C)Cc3ccccc3)cc2)co1 | 1% | -5% | nt | nt | -4% | nt
Clc1ccc(-n2nnnc2-c2cnc(-c3ccncc3)nc2-c2cccs2)cc1 | 0% | -7% | 2 | 4% | -3% | -1%
CC(=O)c1ccccc1OCCOCCOCCOc1ccccc1C(C)=O | 2% | 0.89µM* | 1 | 5% | 2% | 0%
O=C(NCCCOc1cccc(CN2CCCCC2)c1)c1ccc(Cl)c(Cl)c1 | -4% | 16µM* | 2 | -4% | 9% | 10%
OC[C@H]1OC(O)[C@@H](O)[C@@H](O)[C@H]1O (some centres not stated) | nt | nt | ? | -1% | nt | nt
Cc1cccn2cc(-c3ccc(F)cc3)nc12 | ? | 18µM* | 1 | 0% | -1% | -4%
O=c1[nH]c(=S)c2n[nH]nc2[nH]1 | nt | -2% | nt | nt | 0% | nt
O=C(CSc1ccc(-c2ccc(-n3cccn3)cc2)nn1)Nc1ccccc1F | nt | 16µM* | nt | nt | 7% | nt
CC(=O)c1ccccc1-c1ccc2c(c1)CC(CNC(=O)c1cc(C)on1)O2 (configuration not stated) | nt | nt | nt | nt | 0% | nt
COc1cccc(N2CC(O)=C(c3nc4ccccc4c(=O)[nH]3)C2=N)c1 | 5% | 25µM* | -2 | -1% | ? | -8%
O=C(Nc1ccc(-c2nc3c(ccc4ccccc43)o2)cc1)c1ccco1 | 6% | 13µM* | -2 | ? | ? | 4%
O=[N+]([O-])c1ccc(N/N=C/c2cccc(O)c2O)c(S(=O)(=O)N2CCOCC2)c1 | 5% | -1% | 0 | ? | 12% | -3%
